The record followed here is PubChem BioAssay AID485317 (Broad Institute, 2010).

The structures appear in SMILES notation. The whole screen tested about 290,000 compounds, of which about 11,000 (3.8%) were called active.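 How the source made its calls: active means mean replicate inhibition above about 79%, with every replicate also reaching it (limit read from the data); inconclusive means only one of the two criteria met; inactive means mean below limit and not every replicate reaching it.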 This excerpt belongs to a sample that is enriched for actives.

FAD-linked sulfhydryl oxidase ALR (Homo sapiens), sequence (P55789 whole entry, looked up): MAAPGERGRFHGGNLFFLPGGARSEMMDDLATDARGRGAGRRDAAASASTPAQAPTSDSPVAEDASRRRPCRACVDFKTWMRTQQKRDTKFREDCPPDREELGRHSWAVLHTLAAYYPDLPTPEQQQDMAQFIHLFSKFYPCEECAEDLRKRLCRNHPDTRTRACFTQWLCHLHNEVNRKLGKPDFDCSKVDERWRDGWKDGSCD

The assay has as its target FAD-linked sulfhydryl oxidase ALR (Homo sapiens) (UniProt P55789). Briefly: inhibitors of human ALR sulfhydryl oxidase, primary screen, biochemical, H2O2 detection, HRP-luminol luminescence, single point (AID 485317). The note with it: purified ALR, DTT oxidation, hits give high values, concentration not given here.
The inhibition is the drop in the measured response relative to a control, in per cent. For `Cc1cccc(NC(=S)N2CCC(c3nc4ccccc4s3)CC2)c1`, the inhibition was -3.53% (inactive).

As for `CC(C)CC1(C)NC(=O)N(CC(=O)Nc2ccc3c(c2)OCCO3)C1=O` (stereo not drawn), the inhibition was 4.51% (inactive). As for `CCCCn1c(N)c(N(CC(C)C)C(=O)C2CSC3(C)CCC(=O)N23)c(=O)[nH]c1=O` (stereo not drawn), the inhibition was -0.99% (inactive). As to `Cc1sc2nc(CSCC(=O)Nc3c(Cl)cccc3Cl)[nH]c(=O)c2c1C`, the inhibition is 36.7% (inactive). For `Cc1csc(=Nc2ccccc2)n1CCO`, the inhibition was 98.7% (active).

For the compound `Cc1ccc(NC2(C#N)C(=O)Nc3ccccc32)cc1` (stereo not drawn), the inhibition was 97.6% (active). The same measure for `Cc1ccc(-c2cc(=O)[nH]c(NCc3ccccc3)n2)cc1`: -7.47% (inactive); for `CCOC(=O)N1CCN(CC(=O)Nc2cc(C)nn2-c2nc3ccccc3s2)CC1`: 7.49% (inactive). In the case of `COc1ccc(S(=O)(=O)NCc2cccnc2)cc1NC(=O)c1ccc(C)cc1`, the inhibition was -2.4% (inactive). `CC(=O)Nc1ccc(S(=O)(=O)Nc2ccc(N3CCCCC3)cc2)cc1`: the inhibition is 99.4% (active). For `c1nnc2c3c4c(sc3ncn12)CCC4` the value was 45.2% (inactive); for `CCCN1CCN(CCCNC(=O)CN2C(=O)COc3ccccc32)CC1`, -3.58% (inactive); for `Cc1ccc(OCC(=O)Oc2ccccc2[N+](=O)[O-])cc1`, 8.6% (inactive). Take `Cc1nnsc1C(=O)Nc1cccc(Cl)c1C`: the inhibition was -1.48% (inactive).

Turning to `Cc1ccc(C)c(NC(=O)COC(=O)c2nn(C)c(=O)c3ccccc23)c1`, the inhibition is -9.61% (inactive). For the compound `COc1ccc(-c2nn(-c3ccccc3)cc2CN2CCCO2)c(F)c1`, the inhibition is 83.5% (active).

With `O=[N+]([O-])c1ccc(O)c(/C=N/Nc2ccccc2[N+](=O)[O-])c1`, the inhibition was -10.4% (inactive). On to `CC(=O)N1CC(=O)N(CC(=O)Nc2ccc(Br)cc2)C1=S`, for which the inhibition was 99.4% (active). For `O=C(CC(O)(C(F)(F)F)C(F)(F)F)Nc1ccc(Cl)c(Cl)c1` the value was 31.6% (inactive); for `COc1ccc(C)cc1NC(=O)CSc1cccc[n+]1[O-]`, -22.2% (inactive). Consider `O=C(NCc1ccncc1)c1ccc(NS(=O)(=O)c2cccc([N+](=O)[O-])c2)cc1`, for which the inhibition was -17.6% (inactive). Consider `COC(=O)NNC1=CC(=O)CC(C)(C)C1`, for which the inhibition is 5.45% (inactive). For `Cc1nn(C)cc1C(=O)NNC(=S)Nc1ccc(Cl)cc1` the value was 49.6% (inactive); for `CC(=O)CCC(=O)c1ccc2ccccc2c1`, -2.18% (inactive). For the compound `O=C(N=C1SC2CS(=O)(=O)CC2N1c1ccccc1)c1ccccc1` (stereo not drawn), the inhibition was -1.67% (inactive).

Consider `Cc1ccc(-c2cc(C(=O)N3CCc4ccccc4C3)no2)cc1`, for which the inhibition was -5.44% (inactive).

As to `CN(Cc1cccs1)C(=O)CN1C(=O)c2ccccc2S1(=O)=O`, the inhibition was 1.6% (inactive). In the case of `Cc1cc(=O)oc2cc(OCCC[n+]3ccccc3)ccc12`, the inhibition was -10.6% (inactive). As for `Cc1ccc(NC(=O)CSc2nc(=O)n(CCN(C)C)c3c2CCCC3)c(C)c1`, the inhibition is 5.62% (inactive). On to `Cc1c(OC(C)C(=O)N[C@@H](Cc2ccccc2)C(=O)O)ccc2c3c(c(=O)oc12)CCCC3` (stereo partly drawn), for which the inhibition is 86.8% (active). The same measure for `COc1ccc(-c2nc(CS(=O)CC(=O)NCc3ccccc3)c(C)o2)cc1OC` (stereo not drawn): 98.9% (active). As for `CCOc1ccc(/C=C/C(=O)OCC(=O)c2ccccc2OC)cc1OC`, the inhibition was 1.49% (inactive). As to `CC(Sc1cccc[n+]1[O-])C(=O)Nc1cccc(S(=O)(=O)N2CCOCC2)c1` (stereo not drawn), the inhibition is 96.9% (active). For `COc1cc(/C=N/NC(=O)c2ccoc2C)ccc1OCCN1CCCCC1`, the inhibition was -5.33% (inactive).

For `COc1cc(C2C(C(=O)c3cccs3)=C(O)C(=O)N2CCN2CCOCC2)ccc1OCCC(C)C` (stereo not drawn), the inhibition was -0.637% (inactive).

As for `Cn1c(-c2sccc2OCc2cccc(C(F)(F)F)c2)n[nH]c1=S`, the inhibition was 1.68% (inactive). The same measure for `Cc1ccc(CS(=O)Cc2ccc(C(=O)N3CCOCC3)o2)cc1` (stereo not drawn): -2.5% (inactive); for `O=C(Nc1cccc2c1CCCC2)c1ccc(F)cc1`: -21.6% (inactive); for `COc1ccccc1N1CCN(/N=C/c2ccc(O)cc2O)CC1`: 1.54% (inactive). As for `Cc1noc(C)c1NC(=O)Nc1cccc2c1O[C@H](CN(C)C(=O)Nc1ccccc1)[C@@H](C)CN([C@H](C)CO)C2=O`, the inhibition was 1.38% (inactive). In the case of `COc1ccc(-c2csc3ncnc(N4CCN(S(=O)(=O)c5cccc(F)c5)CC4)c23)cc1`, the inhibition is 0.272% (inactive). `CCCCCCCN=C(C)c1ccccc1O`: the inhibition is -17.6% (inactive). Regarding `CCc1ccc(C(=O)NC(=S)Nc2ccccc2N2CCOCC2)cc1`, the inhibition is -1.76% (inactive). Turning to `Brc1ccc(CSc2ccc(-c3ccco3)nn2)cc1`, the inhibition was 98.2% (active). The same measure for `COc1ccc(C2=NOC(Cn3nc(C(=O)NCc4ccc5c(c4)OCO5)cc3-c3ccccc3)C2)cc1` (stereo not drawn): -0.145% (inactive); for `COc1cccc(CNC(=O)CN2C(=O)NC(Cc3ccccc3)(c3ccccc3)C2=O)c1` (stereo not drawn): -2.85% (inactive). As for `O=C1CCCC(O)=C1N=Nc1ccc(S(=O)(=O)N2CCOCC2)cc1`, the inhibition is -10.4% (inactive). The same measure for `CC(=O)Nc1cccc(C(=O)OCC(=O)c2ccc3c(c2)OCO3)c1`: -2.29% (inactive).

As to `COc1ccc(C(=O)OCC(=O)c2cc(C)n(CC3CCCO3)c2C)cc1[N+](=O)[O-]` (stereo not drawn), the inhibition was -3.78% (inactive). For the compound `CC(=O)c1c(OCC(=O)N(C)C2CCCCC2)ccc2c(C)cc(=O)oc12`, the inhibition was -4.49% (inactive).

Regarding `Cc1nc2cc(NCc3cccs3)ccc2n1C`, the inhibition is 84% (active). For `COc1ccc(C(=O)NCC2CCCCC2)cc1S(=O)(=O)N1CCCC1` the value was -2.78% (inactive); for `Cc1occc1C(=O)Nc1cccc(S(=O)(=O)N2CCOCC2)c1`, -1.99% (inactive); for `CCOc1ccc(-n2c(SC(C)C(=O)OC)nc3c(c2=O)SCC3)cc1` (stereo not drawn), -1.69% (inactive). The same measure for `COC(=O)c1ccc(COc2ccc(/C=N/NC(=O)C(=O)Nc3ccc(OC)cc3)cc2OC)o1`: -5.05% (inactive); for `Cc1ccc(C2CC(=O)NC(SCC(=O)OCc3ccccc3)=C2C#N)o1` (stereo not drawn): 98.4% (active); for `CC1CC(C)(C)NC(=S)N1CCC(=O)N1CCN(Cc2ccccc2)CC1` (stereo not drawn): -28.3% (inactive). The same measure for `CCOC(=O)C1CCN(S(=O)(=O)c2ccc3c(c2)N(C(C)=O)CCO3)CC1`: 25.7% (inactive).
